{"source": "paper PMC11062922", "about": "(Nature Chemical Biology, 2023)", "set-up_in_all_cases": "species or system human, MV4-11 + K-562 + COLO205 + SK-N-BE2 + OVCAR-8", "key": {"CDK7": {"test_system": "CDK7", "conditions": "read-out: apparent Kd, n = 1"}, "CDKL5": {"test_system": "CDKL5", "conditions": "read-out: apparent Kd; compound concentrations: 100 nM and 1000 nM (sheet 'Samples'), CATDS: 7.5103535509973398E-3; n = 1"}, "DYRK1A": {"test_system": "DYRK1A", "conditions": "read-out: apparent Kd, compound concentrations: 100 nM and 1000 nM (sheet 'Samples'), n = 1"}, "ERCC2": {"test_system": "ERCC2", "conditions": "read-out: apparent Kd, n = 1"}, "FER": {"test_system": "FER", "conditions": "read-out: apparent Kd, n = 1"}, "FLT3": {"test_system": "FLT3", "conditions": "read-out: apparent Kd, n = 1"}, "LATS1": {"test_system": "LATS1", "conditions": "read-out: apparent Kd, n = 1"}, "MYLK3": {"test_system": "MYLK3", "conditions": "read-out: apparent Kd, n = 1"}, "PLK4": {"test_system": "PLK4", "conditions": "read-out: apparent Kd, n = 1"}, "PRKAA1": {"test_system": "PRKAA1", "conditions": "read-out: apparent Kd, n = 1"}, "PRKCD": {"test_system": "PRKCD", "conditions": "read-out: apparent Kd, n = 1"}, "PRKD2": {"test_system": "PRKD2", "conditions": "read-out: apparent Kd, compound concentrations: 100 nM and 1000 nM (sheet 'Samples'), n = 1"}, "PRKD3": {"test_system": "PRKD3", "conditions": "read-out: apparent Kd, n = 1"}, "PTK2B": {"test_system": "PTK2B", "conditions": "read-out: apparent Kd, n = 1"}, "PTK2": {"test_system": "PTK2", "conditions": "read-out: apparent Kd, n = 1"}, "RPS6KA6": {"test_system": "RPS6KA6", "conditions": "read-out: apparent Kd, n = 1"}, "STK10": {"test_system": "STK10", "conditions": "read-out: apparent Kd, n = 1"}, "TNK2": {"test_system": "TNK2", "conditions": "read-out: apparent Kd, n = 1"}, "PRKCQ": {"test_system": "PRKCQ", "conditions": "read-out: apparent Kd; compound concentrations:100 nM and 1000 nM (sheet 'Samples'); n = 1"}, "[1]": {"conditions": "compound concentrations:100 nM and 1000 nM (sheet 'Samples')"}}, "note": "Like-named read-outs stand apart in the source and are kept apart here."}
{"smiles": "CCOC(=O)N1CCC(n2cnc(-c3ccc(F)cc3)c2-c2ccnc(N)n2)CC1", "note": "[SB-219952]", "values": [{"measurement": "potency estimated from few doses", "setting": "CDK7; compound concentrations: 100 nM and 1000 nM (sheet 'Samples'), CATDS: 2.08118175664989E-2", "result": 201, "unit": "nM"}, {"measurement": "potency estimated from few doses", "setting": "CDKL5", "result": 2170, "unit": "nM"}, {"measurement": "potency estimated from few doses", "setting": "DYRK1A; CATDS: 7.51253046880054E-3", "result": 2170, "unit": "nM"}, {"measurement": "potency estimated from few doses", "setting": "ERCC2; compound concentrations: 100 nM and 1000 nM (sheet 'Samples'), CATDS: 2.0109331844810101E-2", "result": 213, "unit": "nM"}, {"measurement": "potency estimated from few doses", "setting": "FER; compound concentrations: 100 nM and 1000 nM (sheet 'Samples'), CATDS: 1.3888971219533201E-2", "result": 416, "unit": "nM"}, {"measurement": "potency estimated from few doses", "setting": "FLT3; compound concentrations: 100 nM and 1000 nM (sheet 'Samples'), CATDS: 8.0965887805869007E-3", "result": 1630, "unit": "nM"}, {"measurement": "potency estimated from few doses", "setting": "LATS1; compound concentrations: 100 nM and 1000 nM (sheet 'Samples'), CATDS: 8.0711896225058692E-3", "result": 1650, "unit": "nM"}, {"measurement": "potency estimated from few doses", "setting": "MYLK3; compound concentrations: 100 nM and 1000 nM (sheet 'Samples'), CATDS: 7.2973663588222501E-3", "result": 2470, "unit": "nM"}, {"measurement": "potency estimated from few doses", "setting": "PLK4; compound concentrations: 100 nM and 1000 nM (sheet 'Samples'), CATDS: 1.18225591983295E-2", "result": 582, "unit": "nM"}, {"measurement": "potency estimated from few doses", "setting": "PRKAA1; compound concentrations: 100 nM and 1000 nM (sheet 'Samples'), CATDS: 1.3066263921832201E-2", "result": 471, "unit": "nM"}, {"measurement": "potency estimated from few doses", "setting": "PRKCD; compound concentrations: 100 nM and 1000 nM (sheet 'Samples'), CATDS: 8.2492592697018703E-3", "result": 1530, "unit": "nM"}, {"measurement": "potency estimated from few doses", "setting": "PRKD2; CATDS: 9.3127707603308692E-3", "result": 1050, "unit": "nM"}, {"measurement": "potency estimated from few doses", "setting": "PRKD3; compound concentrations: 100 nM and 1000 nM (sheet 'Samples'), CATDS: 8.3087862400952096E-3", "result": 1490, "unit": "nM"}, {"measurement": "potency estimated from few doses", "setting": "PTK2B; compound concentrations: 100 nM and 1000 nM (sheet 'Samples'), CATDS: 1.55357941259002E-2", "result": 336, "unit": "nM"}, {"measurement": "potency estimated from few doses", "setting": "PTK2; compound concentrations: 100 nM and 1000 nM (sheet 'Samples'), CATDS: 1.3544498558995E-2", "result": 438, "unit": "nM"}, {"measurement": "potency estimated from few doses", "setting": "RPS6KA6; compound concentrations: 100 nM and 1000 nM (sheet 'Samples'), CATDS: 1.4323736759091399E-2", "result": 392, "unit": "nM"}, {"measurement": "potency estimated from few doses", "setting": "STK10; compound concentrations: 100 nM and 1000 nM (sheet 'Samples'), CATDS: 9.6073353466608804E-3", "result": 964, "unit": "nM"}, {"measurement": "potency estimated from few doses", "setting": "TNK2; compound concentrations: 100 nM and 1000 nM (sheet 'Samples'), CATDS: 1.6319458510121398E-2", "result": 307, "unit": "nM"}]}
{"smiles": "Cc1ccc(Nc2ccnc(Nc3ccc4c(c3)CS(=O)(=O)C4)n2)cc1O.Cl", "note": "[GW579362A]", "values": [{"measurement": "potency estimated from few doses", "setting": "STK10; compound concentrations: 100 nM and 1000 nM (sheet 'Samples'), CATDS: 3.2691719677524503E-2", "result": 950, "unit": "nM"}]}
{"smiles": "O=C1N=C(Nc2ccccc2)S/C1=C\\c1ccc2ncccc2c1", "note": "[RO4493940-000]", "values": [{"measurement": "potency estimated from few doses", "setting": "DYRK1A; CATDS: 0.176247651150404", "result": 1930, "unit": "nM"}]}
{"smiles": "CCn1c(-c2nonc2N)nc2c(C#CC(C)(C)O)nc(OCCN)cc21.CCn1c(-c2nonc2N)nc2c(C#CC(C)(C)O)nc(OCCN)cc21.Cl.Cl", "note": "[GSK902056A]", "values": [{"measurement": "potency estimated from few doses", "setting": "LATS1; [1]", "result": 70.2, "unit": "nM"}, {"measurement": "potency estimated from few doses", "setting": "PRKCD; [1]", "result": 373, "unit": "nM"}, {"measurement": "potency estimated from few doses", "setting": "PRKCQ", "result": 50.9, "unit": "nM"}]}
{"smiles": "Cc1ccc2c(-c3ccncc3)c(-c3ccc(F)cc3)nn2c1.Cl", "note": "[GW461484A]", "values": [{"measurement": "potency estimated from few doses", "setting": "CDK7; [1]", "result": 288, "unit": "nM"}, {"measurement": "potency estimated from few doses", "setting": "ERCC2; [1]", "result": 214, "unit": "nM"}, {"measurement": "potency estimated from few doses", "setting": "FER; [1]", "result": 259, "unit": "nM"}, {"measurement": "potency estimated from few doses", "setting": "PLK4; [1]", "result": 428, "unit": "nM"}, {"measurement": "potency estimated from few doses", "setting": "PRKAA1; [1]", "result": 773, "unit": "nM"}, {"measurement": "potency estimated from few doses", "setting": "PRKD3; [1]", "result": 2110, "unit": "nM"}, {"measurement": "potency estimated from few doses", "setting": "PTK2B; [1]", "result": 354, "unit": "nM"}, {"measurement": "potency estimated from few doses", "setting": "PTK2; [1]", "result": 462, "unit": "nM"}, {"measurement": "potency estimated from few doses", "setting": "RPS6KA6; [1]", "result": 248, "unit": "nM"}, {"measurement": "potency estimated from few doses", "setting": "TNK2; [1]", "result": 328, "unit": "nM"}]}
{"smiles": "CCn1c(-c2nonc2N)nc2c(-c3ccccc3)ncc(OCCCN)c21.CCn1c(-c2nonc2N)nc2c(-c3ccccc3)ncc(OCCCN)c21.O=C(O)C(F)(F)F.O=C(O)C(F)(F)F", "note": "[GSK260205A]", "values": [{"measurement": "potency estimated from few doses", "setting": "LATS1; compound concentrations: 100 nM and 1000 nM (sheet 'Samples'), CATDS: 3.5695697906411097E-2", "result": 734, "unit": "nM"}, {"measurement": "potency estimated from few doses", "setting": "PRKCD; compound concentrations: 100 nM and 1000 nM (sheet 'Samples'), CATDS: 3.0969413640761199E-2", "result": 1160, "unit": "nM"}, {"measurement": "potency estimated from few doses", "setting": "PRKD2; CATDS: 3.1729313210787799E-2", "result": 1070, "unit": "nM"}, {"measurement": "potency estimated from few doses", "setting": "PRKD3; compound concentrations: 100 nM and 1000 nM (sheet 'Samples'), CATDS: 2.8953203938898799E-2", "result": 1510, "unit": "nM"}]}
{"smiles": "Fc1ccc(-c2c(-c3ccncc3)[nH]c3cccnc23)cc1", "note": "[RO1153853-000]", "values": [{"measurement": "potency estimated from few doses", "setting": "PRKD2; CATDS: 5.7434995830704397E-2", "result": 1020, "unit": "nM"}, {"measurement": "potency estimated from few doses", "setting": "PRKD3; compound concentrations: 100 nM and 1000 nM (sheet 'Samples'), CATDS: 5.1990975037574202E-2", "result": 1420, "unit": "nM"}]}
{"smiles": "Cl.Cl.NCC(C(=O)Nc1cc(Br)c(-c2ccnc3[nH]ccc23)s1)c1ccccc1.NCC(C(=O)Nc1cc(Br)c(-c2ccnc3[nH]ccc23)s1)c1ccccc1", "note": "(stereo not drawn) [GSK1269851A]", "values": [{"measurement": "potency estimated from few doses", "setting": "CDK7; [1]", "result": 44.7, "unit": "nM"}, {"measurement": "potency estimated from few doses", "setting": "ERCC2; [1]", "result": 37.5, "unit": "nM"}, {"measurement": "potency estimated from few doses", "setting": "FER; [1]", "result": 56.2, "unit": "nM"}, {"measurement": "potency estimated from few doses", "setting": "FLT3; [1]", "result": 1450, "unit": "nM"}, {"measurement": "potency estimated from few doses", "setting": "PLK4; [1]", "result": 523, "unit": "nM"}, {"measurement": "potency estimated from few doses", "setting": "PRKAA1; [1]", "result": 548, "unit": "nM"}, {"measurement": "potency estimated from few doses", "setting": "PRKCD; [1]", "result": 2130, "unit": "nM"}, {"measurement": "potency estimated from few doses", "setting": "PRKCQ", "result": 1130, "unit": "nM"}, {"measurement": "potency estimated from few doses", "setting": "PTK2B; [1]", "result": 63.1, "unit": "nM"}, {"measurement": "potency estimated from few doses", "setting": "PTK2; [1]", "result": 422, "unit": "nM"}, {"measurement": "potency estimated from few doses", "setting": "RPS6KA6; [1]", "result": 364, "unit": "nM"}, {"measurement": "potency estimated from few doses", "setting": "STK10; [1]", "result": 2030, "unit": "nM"}, {"measurement": "potency estimated from few doses", "setting": "TNK2; [1]", "result": 46.6, "unit": "nM"}]}
{"smiles": "NCCNS(=O)(=O)c1ccc(-c2ccnc3[nH]ccc23)cc1", "note": "[GSK977617A]", "values": [{"measurement": "potency estimated from few doses", "setting": "CDK7; [1]", "result": 159, "unit": "nM"}, {"measurement": "potency estimated from few doses", "setting": "ERCC2; [1]", "result": 203, "unit": "nM"}, {"measurement": "potency estimated from few doses", "setting": "FER; [1]", "result": 238, "unit": "nM"}, {"measurement": "potency estimated from few doses", "setting": "LATS1; [1]", "result": 121, "unit": "nM"}, {"measurement": "potency estimated from few doses", "setting": "MYLK3; [1]", "result": 996, "unit": "nM"}, {"measurement": "potency estimated from few doses", "setting": "PLK4; [1]", "result": 584, "unit": "nM"}, {"measurement": "potency estimated from few doses", "setting": "PRKAA1; [1]", "result": 453, "unit": "nM"}, {"measurement": "potency estimated from few doses", "setting": "PRKCD; [1]", "result": 1080, "unit": "nM"}, {"measurement": "potency estimated from few doses", "setting": "PRKCQ", "result": 1950, "unit": "nM"}, {"measurement": "potency estimated from few doses", "setting": "PTK2B; [1]", "result": 335, "unit": "nM"}, {"measurement": "potency estimated from few doses", "setting": "PTK2; [1]", "result": 343, "unit": "nM"}, {"measurement": "potency estimated from few doses", "setting": "RPS6KA6; [1]", "result": 373, "unit": "nM"}, {"measurement": "potency estimated from few doses", "setting": "STK10; [1]", "result": 2400, "unit": "nM"}, {"measurement": "potency estimated from few doses", "setting": "TNK2; [1]", "result": 233, "unit": "nM"}]}
